Bioassay records (PubChem)
Cruzain inh Det – cruzain (T. cruzi) inhibition with detergent. hit rate 0.43% among 200,000. Potency, µM, inactives show max response, negative = inhibition, usual class: inhibitors. AID 1478. purified cruzain, Z-FR-AMC fluorescence, 0.01% Triton. P25779;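 further: plate controls were neutral wells for no effect and buffer without enzyme for full effect; nearly all actives have a fitted effect of over 40% in size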
Target sequence (P25779 123-467 limits assumed): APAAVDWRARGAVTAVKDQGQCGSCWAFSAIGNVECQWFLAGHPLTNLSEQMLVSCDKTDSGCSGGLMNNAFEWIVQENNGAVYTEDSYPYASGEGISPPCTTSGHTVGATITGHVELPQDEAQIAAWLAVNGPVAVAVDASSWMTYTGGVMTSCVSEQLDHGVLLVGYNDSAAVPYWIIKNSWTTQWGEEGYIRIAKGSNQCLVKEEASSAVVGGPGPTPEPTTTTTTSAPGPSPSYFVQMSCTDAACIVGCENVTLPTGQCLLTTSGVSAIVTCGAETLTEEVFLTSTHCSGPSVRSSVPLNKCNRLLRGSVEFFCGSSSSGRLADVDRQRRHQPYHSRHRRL
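Purified cruzain (1.5 nM final) was preincubated with compounds for 15 min at room temperature in 100 mM sodium acetate pH 5.5, 5 mM DTT, 0.01% Triton X-100. Reaction started with 2 uM Z-FR-AMC; AMC fluorescence change over 60 s gave activity.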
Cruzain inh noDet – cruzain (T. cruzi) inhibition without detergent; purified cruzain, Z-FR-AMC fluorescence, no detergent; Potency, µM, for inactives: max response, negative = inhibition, most hits filed as inhibitors; hit rate 2.3% among 200,000; AID 1476;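 further: plate controls were enzyme without inhibitor for no effect and buffer without enzyme for full effect; nearly all actives have a fitted effect of over 40% in size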
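Detergent-free condition (0.00005% Triton X-100) in acetate buffer pH 5.5 with DTT. 1.5 nM enzyme and compound were pre-mixed 15 min, then 2 uM Z-FR-AMC substrate added; reaction progress from fluorescence change between first and third reads (60 s).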
* hit, by the source's call; u = inconclusive. Sampled rows, rich in hits. Any-hit rate of the full collection: about 2.6%. The call rests on the fitted dose curve; in most records, active means well fitted curve in the direction sought with a large enough effect; inconclusive means small, poorly fitted or top-dose-only effect, or another doubt; inactive means no such curve, though single readings can be large; an effect the other way counts as inactive or inconclusive. Potency means the concentration at half of the fitted maximal effect.

SMILES	Cruzain inh Det	Cruzain inh noDet
CCOc1ccccc1NC(=O)Cn1c(=O)n(-c2ccc(C)c(C)c2)c(=O)c2c(C)c(C(=O)N(C)C)sc21	7%	16%
CCC(C)c1ccc(OCCn2cc(/C=N/NC(=O)CSc3nnc(C)s3)c3ccccc32)cc1 (stereo not drawn)	1%	4µM*
Cc1c(C(=O)NCC2COc3ccccc3O2)oc2ccc(S(=O)(=O)N3CC(C)CC(C)C3)cc12 (stereo not drawn)	2%	20µM*
CCC1CCCCN1C(=O)Cn1c(=O)n(CCCCCC(=O)NCc2ccccc2Cl)c(=O)c2sccc21 (stereo not drawn)	-1%	-7%
COCC(C)NC(C(=O)Nc1ccc(C)c(Cl)c1)c1ccccc1 (stereo not drawn)	0%	-2%
Cc1ccc2ncc3c(-c4ccccc4)nn(CC(=O)NC4CCCCC4)c3c2c1	2%	-1%
CCCCCCCCC[n+]1cccc2c3ccccc3ccc21	-9%	-2%
CCC(=O)N1CCc2cc(S(=O)(=O)NC(Cc3ccccc3)C(=O)Nc3cccc(OC)c3)ccc21 (stereo not drawn)	-1%	2%
CCOC(=O)c1ccc(-c2ccc(/C=C(\C#N)C(=O)Nc3c(C)cccc3Cl)o2)cc1	-2%	-1%
O=C(CSc1ncnc2c1cnn2-c1ccc(Cl)cc1)NCc1ccc2c(c1)OCO2	3%	13µM*
CSc1ccc(/C=C(\NC(=O)c2ccc(C)cc2)C(=O)Nc2cccc(C)c2)cc1	0%	7.9µM*
COc1cc2c(cc1NC(=O)CN1CCN(S(=O)(=O)c3ccc(C)cc3)CC1)oc1ccccc12	0%	7.9µM*
O=C(COc1ccc(F)cc1)OCc1cc(=O)n2nc(C3CC3)sc2n1	-3%	-8%
O=C(/C=C/c1ccccc1)NC(NC(=S)Nc1ccc(Cl)cc1)C(Cl)(Cl)Cl (stereo not drawn)	-1%	u
COc1ccccc1/C=C/c1nc(C#N)c(NCCc2ccccc2)o1	-7%	16µM*
CCOc1ccc2nc(NC(=O)CS(=O)(=O)c3ccc(C)cc3)sc2c1	-8%	u
O=C(CSc1nc2c(c(=O)[nH]1)CCC2)Nc1cccc(Cl)c1	4%	-3%
CCOc1ccc(CCNC(=O)c2ccc(-c3nc(COc4ccc(C)cc4)c(C)o3)cc2)cc1	1%	-1%
Cc1cc(C)cc(C(=O)Oc2coc(CSc3nnc(NC(=O)C4CC4)s3)cc2=O)c1	-4%	3%
CCCCc1ccc(NC(=O)COc2ccc(C(=O)Nc3ccccc3C)cc2)cc1	6%	32µM*
COc1cc(NC(=O)CSc2nc3ccccc3n2-c2ccccc2)c(C)cc1[N+](=O)[O-]	1%	7.9µM*
COc1ccc(OCC(=O)Nc2ccc(O)c(-c3nc4ccccc4s3)c2)cc1	-2%	3%
CC(C)(C)C(=O)C1C(=O)c2ccccc2C1=O	0%	-13%
O=C(CC1S/C(=N/N=C/C=C/c2ccccc2)NC1=O)Nc1ccc(Cl)c(Cl)c1 (stereo not drawn)	-1%	6.3µM*
O=C(CSc1oc(-c2ccc(F)cc2)nc1S(=O)(=O)c1ccc(Cl)cc1)c1ccccc1	-5%	32µM*
SMILES	Cruzain inh Det	Cruzain inh noDet
Cc1ccc(-c2onc(C)c2C)cc1S(=O)(=O)Nc1cccc(Cl)c1C	-5%	14%
CCc1ccc(-n2c(Cc3ccccc3)nnc2SCc2nc(-c3cccs3)no2)cc1	-3%	-9%
Cc1ccc(S(=O)(=O)CC(=O)Nc2sc3c(c2C#N)CCCC3)cc1	4%	8%
O=C(CC12CC3CC(C1)CC(CC(=O)NC1=NCCS1)(C3)C2)NC1=NCCS1	-7%	25µM*
CCCCC(Sc1nc2cc3c(cc2c(=O)n1CCCC(=O)NCc1ccc(OC)cc1)OCO3)C(=O)OCC (stereo not drawn)	4%	u
CCOc1nc2cccc(C(=O)OC(C)OC(=O)OC3CCCCC3)c2n1Cc1ccc(-c2ccccc2-c2nn[nH]n2)cc1 (stereo not drawn)	14µM*	u
N#Cc1c(N)sc(=S)c2c1CCN(Cc1ccccc1)C2	28µM*	13µM*
COC(=O)Cn1c(=NC(=O)c2nc3ccccc3s2)sc2cc(S(C)(=O)=O)ccc21	-8%	17%
CC(/C=C1\SC(=S)N(NC(=O)c2ccccc2C)C1=O)=C\c1ccccc1	-6%	u
O=C(/C=C/c1ccc(O)cc1)c1ccc(NC2=C(N3CCCCC3)C(=O)c3ccccc3C2=O)cc1	-6%	13µM*
Cc1nnc(NC(=O)CSc2nc3ccccc3o2)s1	2%	-13%
COc1ccc(NC(=O)Cc2csc(COc3cccc(C)c3)n2)cc1OC	-7%	u
O=C(NCc1ccc2c(c1)CCN2C(=O)c1ccncc1)c1ccccc1F	0%	-4%
CCOc1ccccc1Nc1sc(C(=O)c2ccccc2)c(N)c1C(=O)Nc1ccccc1	-2%	u
CCCCCCC(=O)N=Nc1c(O)[nH]c2ccc([N+](=O)[O-])cc12	-3%	25µM*
CCOC(=O)c1sc(NC(=O)CSc2nc3ccccc3s2)c(C(=O)OCC)c1C	-5%	20µM*
